Source: PubChem BioAssay
Sampled rows, rich in hits. Any-hit rate of the full collection: about 7.3%.
Rab9 promoter act: activators of Rab9 promoter. Huh7 Rab9 promoter-luciferase reporter, luminescence, 24 h. Potency, µM (top dose mostly 9.22 µM), for inactives: at the highest dose activation, negative = inhibition, hits mostly activators. 320,000 compounds, 2.8% hits. AID 485297; note: % of control where 0% means no effect; nearly all actives have a fitted effect of over 60% in size
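Cell-based reporter: Huh7 stable for Rab9 promoter-driven luciferase, plated in reduced-serum medium with 10% FBS at 1500 cells/well, compound-treated 24 h at 37 °C, luminescence read after 10 min reagent.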
ELG1 genotox: induces genotoxicity in HEK293T cells with luciferase-tagged ELG1; AID 504466; 330,000 compounds, 1.3% hits; Potency, µM (titrated, usually from 46 µM), inactives show at the top dose activity change, positive = activation, usual class: activators; HEK293T ELG1-luciferase reporter, luminescence, 16 h; note: % of control where 0% means no effect; nearly all actives have a fitted effect of over 60% in size
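Reporter readout depends on ELG1 protein level, which increases with genetic stress. After 16 hr compound exposure at 37 °C, luciferase activity was quantified using ONE-Glo.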
SMN2 splice up: enhancers of SMN2 splice variant expression; HEK293 SMN2-luciferase splicing reporter, luminescence, 30-36 h; Potency, µM (top dose mostly 46.1 µM), without a hit: at the top dose activity change, positive = activation, actives largely listed as activators; 210,000 compounds, 2.8% hits; note: % of control where 0% means no effect; nearly all actives have a fitted effect of over 55% in size
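HEK293 cells carry an SMN2 minigene-luciferase reporter in which exon 7 inclusion puts luciferase in frame. Cells were seeded at 2000 cells/well, attached for 10-12 hours, then exposed to compounds for 30-36 hours at 37C before ONE-Glo luminescence.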
NPC1 prom act: activates the NPC1 promoter; Potency, µM (doses to about 9.22 µM), without a hit: at the highest dose activation, usual class: activators; 320,000 compounds, 2.4% hits; Huh7 NPC1 promoter luciferase reporter, 24 h; note: % of control where 0% means no effect; nearly all actives have a fitted effect of over 60% in size
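Huh7 reporter cells (NPC1 promoter driving luciferase) are dosed with compound for 24 h at 37 °C, 5% CO2; luciferase detection reagent is then added and luminescence measured after 10 min at ambient temperature.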
KinaseGlo FLuc: Kinase-Glo luciferase inhibition (counter-screen); Q27757; Kinase-Glo luciferase, ATP luminescence, 8 min; Potency, µM (highest dose often 38.3 µM), for the others: top-dose activity change, negative = inhibition, usual class: inhibitors; 200,000 compounds, 0.28% hits; AID 1379; note: % is set by controls: 0 for no effect and ±100 for the full control effect; nearly all actives have a fitted effect of over 60% in size
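Substrate mix (final 50 mM imidazole pH 7.2, 50 mM KCl, 7 mM MgCl2, 10 uM ATP, 0.01% Tween 20, 0.05% BSA) plus pin-tool compound, then Kinase-Glo detection mix; 8 min ambient, luminescence read.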
FLuc counter: inhibits or activates purified firefly luciferase, miR-21 counter-screen; P08659; purified FLuc, Km substrates, luminescence inhibition; Potency, µM (titrated, usually from 57.5 µM), inactives show top-dose activity change, negative = inhibition, most hits filed as inhibitors; 360,000 compounds, 6.9% hits; AID 588342;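 note: plate controls were vehicle for no effect and reference inhibitor for full effect; nearly all actives have a fitted effect of over 55% in size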
Target sequence (P08659 whole entry, looked up): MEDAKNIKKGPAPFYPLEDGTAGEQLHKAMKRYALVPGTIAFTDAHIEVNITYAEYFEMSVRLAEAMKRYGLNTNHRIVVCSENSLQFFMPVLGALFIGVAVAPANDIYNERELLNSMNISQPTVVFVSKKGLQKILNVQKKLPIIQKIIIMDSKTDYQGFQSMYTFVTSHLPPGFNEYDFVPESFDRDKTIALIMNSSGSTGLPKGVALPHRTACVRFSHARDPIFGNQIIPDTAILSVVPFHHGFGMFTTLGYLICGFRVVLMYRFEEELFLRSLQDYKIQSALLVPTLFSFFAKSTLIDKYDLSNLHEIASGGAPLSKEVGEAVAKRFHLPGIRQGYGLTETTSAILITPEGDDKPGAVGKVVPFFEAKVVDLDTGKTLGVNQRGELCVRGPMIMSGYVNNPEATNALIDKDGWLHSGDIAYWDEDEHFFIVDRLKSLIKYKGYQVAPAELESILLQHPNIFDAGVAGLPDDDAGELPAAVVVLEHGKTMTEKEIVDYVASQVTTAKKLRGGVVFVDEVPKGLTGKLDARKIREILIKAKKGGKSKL
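Purified P. pyralis luciferase (10nM final) with 10uM D-luciferin and 10uM ATP (Km levels) in 50mM Tris acetate pH 7.5, 10mM Mg acetate, 0.01% Tween-20, 0.05% BSA; qHTS 6-point titration, ~60 µM downward; luminescence read.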
The depositor's hits bear a star; ? = inconclusive; · = no result shown; [ ] = dose if it differs, or a comment. Calls come from the whole dose curve; as a rule, active = well fitted curve in the direction sought with a large enough effect; inconclusive = small, poorly fitted or top-dose-only effect, or another doubt; inactive = no such curve, though single readings can be large; an effect the other way counts as inactive or inconclusive. Potency is the fitted concentration of half-maximal effect.

SMILES	Rab9 promoter act	ELG1 genotox	SMN2 splice up	NPC1 prom act	KinaseGlo FLuc	FLuc counter
CCS(=O)(=O)c1ccc(-c2csc(-c3ccc(Cl)cc3)n2)c(Cl)c1Cl	1.6%	18.4µM*	-6.3%	-0.3%	-0.5%	?
COc1ccc2[nH]c(=O)c(CN(C(=O)c3cccc(Cl)c3)c3ccccc3OC)cc2c1	·	·	13.3%	·	·	4.8%
Fc1ccc(Nc2nc(-c3cccnc3)nc3ccccc23)cc1	·	·	-26.0%	·	-4.8%	·
O=C(Nc1ccc(NC(=O)c2cccs2)cn1)c1ccccc1	1.12µM*	?	15.8µM*	2.24µM*	-9.7%	5.36µM*
O=C(NCc1cccs1)c1cc(-c2ccc(O)cc2)on1	3.55µM*	?	·	?	·	?
COc1ccc(Oc2nnc(C)c3ccccc23)cc1	3.98µM*	?	?	2.51µM*	14.2%	12µM*
COc1ccc(C=C2c3ccccc3C(=O)c3ccccc32)c(OC)c1	-24.3%	?	·	-6.2%	·	-4.0%
CCCNC(=O)c1ccc2c(c1)N=C(C)c1c(C)ccc(C)c1S2	·	·	3.98µM*	·	·	?
CN(C)c1c(F)cc(-c2nn[nH]n2)cc1F	3.7%	15.4%	·	1.3%	·	15.1µM*
Cc1ccc(CNC(=O)C2CCN(c3ncnc4c3nc3n4CCCCC3)CC2)cc1	·	·	·	·	·	2.0%
CCOC(=O)CN(Cc1ccccc1)C(C(=O)NC1CCCCC1)c1ccc(C)cc1 (centres undefined)	·	·	-4.9%	·	·	-5.0%
COc1ccc(NC(=O)c2ccco2)cc1NC(=O)c1ccc(Br)o1	-5.0%	3.8%	-32.1%	-3.1%	0.4%	-1.1%
CCOC(=O)Cc1csc(NC(=O)c2ccoc2C)n1	27.8%	14.6µM*	26.1%	17.5%	?	?
CCN(CC)S(=O)(=O)c1cc(NC(=O)c2ccc(Br)s2)ccc1C	0.7%	4.7%	-11.6%	19.7%	3.3%	12µM*
CC(C)OC(=O)CSc1ncnc2c1cnn2-c1ccccc1	19.7%	27.1%	-13.8%	2.1%	-3.1%	8.49µM*
O=C(N/N=C/C(Br)=C/c1ccccc1)C(O)c1ccccc1 (centres undefined)	28.0%	3.6%	·	21.8%	·	15.1µM*
O=C(Nc1cccc2nsnc12)c1cccnc1	1.3%	0.1%	-37.5%	-0.2%	1.0%	4.4%
Cc1ccc(-c2noc(CCC(=O)NCC3CCCO3)n2)cc1 (centres undefined)	2.0%	-1.3%	-11.5%	-1.0%	-3.9%	-12.8%
c1ccc(CSc2ccc(-c3cccnc3)nn2)cc1	?	13.0%	?	?	-3.3%	21.3µM*
COc1cc(N=c2c([N+](=O)[O-])nn(-c3ccc4c(c3)OCCO4)n2O)cc(OC)c1	?	14.9%	12.6µM*	28.6%	-0.4%	?
O=c1c2sc(-c3ccccc3)cc2nc2n1CCCCC2	0.562µM*	?	·	1.41µM*	·	2.13µM*
Cc1ccc(C)c(Cn2c(=O)n(CCCCCC(=O)NCc3ccc4c(c3)OCO4)c(=O)c3sccc32)c1	·	·	7.2%	·	·	-15.5%
CC(=O)/C=C/c1ccc(C)o1	-3.8%	29.7%	-16.4%	-1.5%	0.4%	-7.8%
CCCOc1ccc(/C=C2\SC(=S)N(CC3CCCO3)C2=O)cc1 (centres undefined)	7.1%	7.5%	-20.6%	-2.6%	-1.5%	9.53µM*
Cc1ccc(/C=N/NC(=O)Cc2cccn2C)cc1	?	15.9%	·	25.7%	·	?
SMILES	Rab9 promoter act	ELG1 genotox	SMN2 splice up	NPC1 prom act	KinaseGlo FLuc	FLuc counter
Cc1ccccc1Cn1cc(CCC(=O)NCc2cccc(Br)c2)c2ccccc21	·	·	·	·	·	-6.7%
CCN(CC)CCCNc1ncnc2c1cnn2-c1ccc(C)c(C)c1	·	·	·	·	·	15.1µM*
O=C(COc1ccccc1)Nc1nnc(-c2ccccc2)o1	2.6%	-0.4%	-0.9%	0.6%	-1.5%	0.0%
O=C(COC(=O)c1cc(S(=O)(=O)Nc2ccccc2Cl)ccc1O)Nc1nc2ccccc2s1	?	4.2%	15.6%	6.2%	2.0%	21.3µM*
Cc1ccc(NC(=O)c2ccc(OC(=O)c3ccco3)cc2)cc1	2.82µM*	8.2µM*	12.6µM*	2µM*	4.9%	-10.6%
Cc1ccc2nc(-c3ccc(NC(=O)C(F)(F)F)cc3)sc2c1	·	·	2.9%	·	·	0.477µM*
Cc1n[nH]c(C)c1S(=O)(=O)N(CC(=O)NCc1ccccc1Cl)c1ccc(C(C)C)cc1	·	·	-5.4%	·	·	-18.6%
CN(C)c1ccc(C2=NOC(CN3C(=O)c4ccccc4S3(=O)=O)C2)cc1 (centres undefined)	0.631µM*	?	12.6µM*	3.16µM*	-2.3%	3.01µM*
CCc1nnc(NC(=O)c2cc(=O)c3cc(C)ccc3o2)s1	·	·	9.3%	·	·	?
Cc1ccc2oc3nc(C)c(C(=O)O)cc3c(=O)c2c1	2.24µM*	24.2%	5.62µM*	2.82µM*	4.47µM*	13.5µM*
Cc1ccccc1NC(=O)c1ccc2nc(N3CCOCC3)sc2c1	?	11.6%	·	-2.4%	·	-11.1%
Cc1cccc(N2CCN(c3nc4ccc(C(=O)c5ccccc5)cc4n4cnnc34)CC2C)c1 (centres undefined)	·	·	·	·	·	-2.6%
Cc1ccc(CNC(=O)c2cnn(-c3cccc(C)c3)c2C2CCN(C(=O)OC(C)(C)C)CC2)cc1	·	·	·	·	·	-1.4%
O=C(COC(=O)c1ccccn1)c1ccc(Br)cc1	2.6%	-0.3%	4.4%	1.0%	-4.3%	2.39µM*
CCCCC(=O)Nc1ccc(C(=O)NNC(=O)c2ccc(C)c(Br)c2)cc1	-1.9%	?	·	-0.5%	·	2.1%
COc1cc(C2N(C)C(=O)c3ccccc3N2C)ccc1O (centres undefined)	-0.1%	-1.5%	·	-4.5%	·	3.2%
COc1ccc(C2C(=O)c3ccccc3C2=O)c(OC)c1	-2.6%	0.9%	-4.0%	1.8%	3.8%	-0.8%
CCN1CCCC1CNC(=O)c1ccc(Cc2nc3ccccc3[nH]2)cc1 (centres undefined)	·	·	·	·	1.7%	·
COc1ccc(C(=O)c2cn(CC(=O)Nc3ccc4c(c3)OCO4)c3ccc(OC)cc3c2=O)cc1	·	·	-2.0%	·	·	-10.5%
COc1ccc(COc2ccc3ccc(=O)oc3c2)cc1	2.82µM*	?	·	3.98µM*	·	10.7µM*
CCOC(=O)Cn1c(=O)c2c(nc(N3CCOCC3)n2Cc2ccccc2)n(C)c1=O	·	·	-6.5%	·	·	-5.1%
Cc1ccc2cc(NC(=O)c3ccc(C(C)(C)C)cc3)ccc2n1	1.7%	-15.1%	·	-2.2%	·	9.53µM*
CC1=NN(C(N)=S)C(=O)C1N=Nc1ccccc1O (centres undefined)	7.6%	0.4%	·	25.5%	·	-5.2%
Cc1ccc(NC(=O)N2CCc3ccccc32)cc1	0.631µM*	?	1.26µM*	0.708µM*	?	0.536µM*
COc1cccc(C(=O)Nc2ccncc2)c1OC	-6.1%	-1.9%	·	-4.3%	·	-8.7%
